Compound activity (PubChem)
D2 PAM-1: D2 dopamine receptor (human) potentiation; P14416; HEK293 T-REx D2, calcium flux, EC20 dopamine potentiation; potentiation, % at 10 µM; 340,000 tested, 0.34% active; AID 485347;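 active = potentiation over 3 SD above the plate norm, cut at about 30% in these data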; note: 0% is about no effect
Target sequence (P14416 whole entry, looked up): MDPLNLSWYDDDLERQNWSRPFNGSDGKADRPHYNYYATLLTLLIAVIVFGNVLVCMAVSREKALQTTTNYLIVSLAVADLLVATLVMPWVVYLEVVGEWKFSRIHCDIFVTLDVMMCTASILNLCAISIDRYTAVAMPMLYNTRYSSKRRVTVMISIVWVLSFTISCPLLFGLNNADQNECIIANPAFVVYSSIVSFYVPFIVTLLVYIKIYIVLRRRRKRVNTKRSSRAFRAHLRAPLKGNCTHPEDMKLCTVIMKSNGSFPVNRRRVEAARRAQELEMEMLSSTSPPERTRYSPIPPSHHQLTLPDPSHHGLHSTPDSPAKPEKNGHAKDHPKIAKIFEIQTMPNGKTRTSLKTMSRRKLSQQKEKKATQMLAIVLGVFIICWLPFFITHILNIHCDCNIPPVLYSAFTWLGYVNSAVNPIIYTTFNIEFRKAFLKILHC
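Tetracycline-induced HEK293 T-REx cells force-coupled to calcium signalling expressed D2; compounds were pin-added after a 10 s baseline, read kinetically 180 s, then an EC20 dopamine challenge followed with a further 180 s calcium read.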
D2 antag: antagonists of human D2 dopamine receptor. 340,000 tested, 2% active. AID 485344. inhibition, % at 10 µM. HEK293 TREx D2 cells, calcium flux, dopamine EC80. P14416; in the data active = inhibition above about 30%; inactive = below that, where a call was filed; note: 0% is about no effect
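In this primary screen, negative modulation is detected by tracking calcium flux after an EC80 dopamine challenge in inducible HEK293 T-REx D2 cells preexposed to test compound for 180 s.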
D2 PAM-2: potentiates the human D2 dopamine receptor allosterically; P14416; DiscoveRx D2 beta-arrestin cells, luminescence, 90 min; 100% = 57 uM dopamine signal; potentiation, % (concentration not given with the values); 360,000 tested, 0.23% active; in the data active = potentiation above about 50%; inconclusive = mostly about 30% to 49%
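PathHunter D2 cells, attached overnight at 37 deg C, received compound in DMSO plus dopamine at EC20 (50 nM final) for 90 min at 37 deg C. Beta-arrestin recruitment was read as luminescence after 1 h with detection reagent at ambient temperature.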
D2 ag-1: human D2 receptor agonism in beta-arrestin assay. DiscoveRx PathHunter D2 beta-arrestin, luminescence, 90 min; 100% = 57 uM dopamine signal. activation, % (test concentration not listed). 360,000 tested, 0.084% active. AID 624465; in the data active = activation above about 40%; inconclusive = between about 15% and that limit
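DiscoveRx PathHunter D2 beta-arrestin cells (2,100/well) attached overnight, then compound-stimulated 90 min at 37 C in HBSS/10 mM HEPES/0.1% Tween-20 buffer; beta-galactosidase complementation read by luminescence after 1 h at ambient temperature. Dopamine 57 uM final (EC100) as control.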
D2 ag-2: agonists of human D2 dopamine receptor | P14416 | HEK293 T-REx D2 cells, calcium flux agonist mode | activation, % at 2 µM | 340,000 tested, 0.53% active | AID 485358;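 active = activation over 3 SD above normal in the single-dose calcium agonist read, cut at about 30% in these data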; note: 0% is about no effect
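Tetracycline-induced HEK293 T-REx cells with force-coupled D2 receptor, plated overnight at 30 C, loaded with no-wash calcium dye. After a 10 s baseline, compound was pin-added and calcium flux read kinetically for 180 s; calcium rises flagged agonists.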
D3 arrestin ag: D3 receptor agonism confirmed, beta-arrestin readout; shares compounds with D2 ag-2; DiscoveRx D3 beta-arrestin cells, luminescence, 90 min; Potency, µM (top dose mostly 76.9 µM), without a hit: at the top dose activation, usual class: activators; 2,300 tested, 4% active;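 note: potency is the fitted concentration of half-maximal effect; 100% = dopamine control response; nearly all actives have a fitted effect of over 70% in size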
D2 ag-3: D2 receptor agonism, beta-arrestin counterscreen | 2,300 tested, 5.9% active | DiscoveRx PathHunter D2 beta-arrestin, luminescence, 90 min; response scale: percent relative to full dopamine signal | Potency, µM (top dose mostly 76.9 µM), for inactives: top-dose activation, actives largely listed as activators | shares compounds with D2 ag-2 | AID 720507; note: potency is the fitted concentration of half-maximal effect; % of control where 0% means no effect; nearly all actives have a fitted effect of over 70% in size
The depositor's hits bear a star; ? = inconclusive; . = not tested or not shown. A selection: hits, their analogues and other compounds. The true share with any hit is near 2.4%. Unless noted, calls come from the whole dose curve; as a rule, active = well fitted activation curve with a large enough effect; inconclusive = small, poorly fitted or top-dose-only effect; inactive = flat fitted curve, though single readings scatter.

SMILES	D2 PAM-1	D2 antag	D2 PAM-2	D2 ag-1	D2 ag-2	D3 arrestin ag	D2 ag-3
Cc1cc(CN2CCN(c3ccccc3F)CC2)cs1	-28	.	.	.	.	.	.
Cc1c(Cl)cccc1N(CC(=O)NC1CCCCC1)S(C)(=O)=O	-24	-12	-3	-4	72*	-3%	-3%
O=C(Cc1cc(=O)[nH][nH]1)N/N=C/c1ccccc1Cl	9	-13	2	-1	0	.	.
COc1ccc(NC(=S)NC2CCN(Cc3ccccc3)CC2)cc1OC	-18	23	-15	1	0	.	.
CCCCN(C)S(=O)(=O)c1cc(-c2cc(C)no2)ccc1C	9	.	.	.	0	.	.
CC(OC(=O)Cc1c(F)cccc1Cl)C(=O)NC1CCCCC1C (stereo not drawn)	-12	-9	-2	-5	1	-5%	-2%
CCC(C)NC(=O)c1cc(-c2cccc(OC)c2)on1 (stereo not drawn)	12	.	.	.	-1	.	.
COc1cc(-c2n[nH]c(=S)n2/N=C/c2cccn2C)cc(OC)c1OC	13	-28	-11	-6	13	25%	-16%
CCOc1ccc(S(=O)(=O)NCCC(=O)NCCOc2ccccc2)cc1	-5	-8	?	-2	0	.	.
Cc1cc(NC(=O)c2ccccc2F)on1	-19	-2	-3	4	68*	0%	-4%
O=C(O)C1CCCCC1C(=O)N1CC=C(c2ccccc2)CC1 (stereo not drawn)	-12	-1	-16	?	34*	-13%	6%
OC(CNCCc1ccccc1)COc1ccc(OCC(O)CNCCc2ccccc2)cc1 (stereo not drawn)	.	.	-8	4	.	11%	10%
Cn1nnnc1SCCCNCc1cc(Br)ccc1OCc1ccccc1F	-32	.	.	.	-1	.	.
CCO[C@@H]1OC(C(=O)O)=C[C@H](c2csc3ccccc23)[C@H]1CCCO	-6	32*	-4	-3	0	-3%	-3%
COc1ccccc1NC(=O)C(C)OC(=O)C(C)SCC(=O)Nc1ccc(C)cc1 (stereo not drawn)	-14	10	-20	-3	-1	-2%	-3%
O=C(c1cccc(NS(=O)(=O)c2ccc(Br)cc2)c1)N1CCN(c2ccccc2O)CC1	-10	3	-23	-5	1	9%	11%
CCN(CC)C(=O)COC(=O)C1CCN(S(=O)(=O)c2ccc3c(c2)OCCO3)CC1	12	18	0	6	0	2%	-3%
COc1ccc(S(=O)(=O)Nc2ccc(Oc3ncccn3)c(Cl)c2)cc1	-9	-6	4	-2	1	.	.
COc1ccc(CN2CCN(c3ccccn3)CC2)cc1OCc1ccccc1	-21	87*	10	?	72*	-1%	?
COc1cccc(Nc2nc(CC(C)=O)ns2)c1	-11	33*	10	0	0	.	.
CC(=O)Nc1ccc(OCC(O)CN2CCN(c3cccc(Cl)c3)CC2)cc1 (stereo not drawn)	-31	83*	14	?	76*	?	?
Cc1ccc(-c2c(C(=O)N/N=C/c3cccs3)nnn2-c2nonc2N)cc1	16	.	-2	2	.	-3%	-2%
CC(C)(C)OC(=O)N1CCC(c2c(C(=O)NCc3cccs3)cnn2-c2cccc(F)c2)CC1	3	.	.	.	0	.	.
CN(CCNC(=O)C1CCC(=O)N(Cc2ccc(Cl)cc2)C1)CCc1ccccc1 (stereo not drawn)	-25	-13	-9	3	45*	-2%	-2%
COc1ccc(-c2c(-c3cc(OC)cc(OC)c3)n(C)c3ccc(-c4cccc5[nH]ccc45)cc23)cc1	16	2	-1	-2	0	0%	3%
